An excerpt weighted towards active compounds, which were near 9% of everything screened.
HP1b binding inh: HP1-beta chromodomain-methylated histone interaction inhibition; P83916; AlphaScreen HP1-beta / biotin-H3K9me3 peptide binding; Potency, µM (series often up to 114 µM), usual class: inhibitors; 0.56% of 390,000 active; AID 540317; further: nearly all actives have a fitted effect of over 70% in size
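AlphaScreen: HP1-beta (50 nM) preformed 30 min with biotin-H3(1-18)K9me3 peptide (50 nM) in PBS pH 7.4, 0.01% Tween-20. Compound added for 30 min at RT, then streptavidin donor/nickel chelate acceptor beads (10 ug/mL) for 30 min.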
ALOX12 inh: inhibitors of human 12S-lipoxygenase ALOX12. P18054. purified 12hLO, xylenol orange hydroperoxide absorbance. Potency, µM (doses to about 108 µM), hits mostly inhibitors. 1.1% of 580,000 active. AID 1671190
Target sequence (P18054 whole entry, looked up): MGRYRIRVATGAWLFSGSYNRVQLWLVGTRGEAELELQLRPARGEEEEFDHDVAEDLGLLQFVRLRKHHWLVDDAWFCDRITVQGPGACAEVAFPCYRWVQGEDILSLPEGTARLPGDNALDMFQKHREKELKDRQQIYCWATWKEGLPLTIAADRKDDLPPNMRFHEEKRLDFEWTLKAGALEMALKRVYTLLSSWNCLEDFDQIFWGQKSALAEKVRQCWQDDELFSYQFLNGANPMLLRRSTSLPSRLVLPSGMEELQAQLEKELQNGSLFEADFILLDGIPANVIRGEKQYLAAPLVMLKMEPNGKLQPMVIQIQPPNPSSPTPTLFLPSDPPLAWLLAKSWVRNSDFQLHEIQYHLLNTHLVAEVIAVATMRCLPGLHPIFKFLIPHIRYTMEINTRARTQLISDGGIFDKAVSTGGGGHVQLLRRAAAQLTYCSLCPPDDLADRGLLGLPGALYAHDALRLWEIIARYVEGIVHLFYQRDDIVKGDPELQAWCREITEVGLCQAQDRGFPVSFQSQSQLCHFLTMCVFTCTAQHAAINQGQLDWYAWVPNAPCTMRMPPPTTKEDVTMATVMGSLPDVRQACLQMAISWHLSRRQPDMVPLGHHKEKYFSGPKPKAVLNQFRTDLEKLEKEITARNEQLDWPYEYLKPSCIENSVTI
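Hydroperoxide product was detected by ferrous iron/xylenol orange as the 573 to 405 nm absorbance ratio. Arachidonic acid at 40 uM (final) was turned over for 30 min at room temperature by 150 nM human 12hLO, pH 7.0 Hepes buffer, after 15 min compound preincubation.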
JMJD2A Tudor inh: inhibitors of human JMJD2A Tudor domain | 4.4% of 390,000 active | O75164 | AID 504339 | Potency, µM (doses to about 114 µM), usual class: inhibitors | AlphaScreen JMJD2A-Tudor / H3K4me3 peptide binding; further: nearly all actives have a fitted effect of over 50% in size
G9a block: blocks human histone lysine methyltransferase G9a | Q96KQ7 | G9a H3K9 monomethylation, AlphaScreen, 2 h | Potency, µM (series often up to 102 µM), actives largely listed as inhibitors | 8.8% of 350,000 active | AID 504332; further: nearly all actives have a fitted effect of over 75% in size
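Step 1: enzyme (final 20 nM) with compound, 15 min RT. Step 2: substrate peptide 500 nM and SAM 20 uM, 2 h RT. Step 3: anti-H3K9me1 antibody and AlphaScreen beads, 10 min, then plate read.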
BAZ2B inh: blocks human BAZ2B; 4.4% of 360,000 active; Potency, µM (highest dose often 114 µM), actives largely listed as inhibitors; AlphaScreen BAZ2B-H3K14Ac peptide displacement; Q9UIF8; further: nearly all actives have a fitted effect of over 60% in size
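AlphaScreen displacement of biotin-H3(5-23)K14Ac peptide (50 nM final) from BAZ2B (50 nM final) in PBS pH 7.4, 0.01% Tween-20; complex preformed 30 min RT, then compounds (top 110 uM) 30 min RT, beads 20 min dark.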
PLK1 PBD inh: blocks phosphopeptide binding to human PLK1 polo-box domain. P53350. Plk1 PBD binding of FITC phosphopeptide, fluorescence polarization. Potency, µM, usual class: inhibitors. 2.8% of 360,000 active; further: series mostly up to about 57 µM; nearly all actives have a fitted effect of over 65% in size
Numbers stand for hits; i = inactive; ? = inconclusive; nt = not tested or not shown; [ ] = dose if it differs, or a comment. The call rests on the fitted dose curve; in most records, active means well fitted curve in the direction sought with a large enough effect; inconclusive means small, poorly fitted or top-dose-only effect, or another doubt; inactive means no such curve, though single readings can be large; an effect the other way counts as inactive or inconclusive.

SMILES | HP1b binding inh | ALOX12 inh | JMJD2A Tudor inh | G9a block | BAZ2B inh | PLK1 PBD inh
CCN1CCOC(CC(=O)Nc2ccc([N+](=O)[O-])cc2)C1=O (configuration not stated) | i | i | i | ? | i | i
CC(C)Oc1cccc2c1c(NC(=O)C1CC(=O)N(C)C1)nn2Cc1ccccc1 (configuration not stated) | nt | i | nt | nt | nt | nt
CN1CCC(Oc2ccc(Sc3ccccc3)cc2)CC1 | i | i | i | i | i | i
CC1CCC(NC(=O)COC(=O)C2=NN(c3ccccc3)C(=O)CC2)CC1 (configuration not stated) | i | i | i | ? | i | i
O=C(O)CCn1c(SCc2cccc3ccccc23)nc2ccccc21 | i | i | i | 14µM | i | i
COC(=O)CC1=NN(c2ccccc2)C(=O)/C1=C\c1ccc(OC)cc1 | i | ? | i | 20µM | ? | 2.7µM
COC(=O)Cc1cn(-c2ncc(C(F)(F)F)cc2Cl)c2ccccc12 | i | i | i | i | i | i
Cc1cc(C(=O)N(C)CC(=O)Nc2ccc(Cl)c(C(F)(F)F)c2)no1 | i | ? | i | i[0.501 µM] | i | i
C#CCOCCOCCOCCNc1nc(N2CCOCC2)nc(N2CCN(C(=O)[C@H]([C@@H](C)CC)n3cc(CCCN=C(N)N)nn3)CC2)n1 | i | ? | i | 50.1µM | i | i
CCC1([N+](=O)[O-])COC(c2ccc(Cl)cc2)OC1 (configuration not stated) | i | ? | i | nt | nt | i
CC(=Nc1ccc(C)cc1C)c1sc2ccccc2c1O | i | i | 56µM | ? | ? | i
NNC(=O)c1sc2nc(N3CCOCC3)c3c(c2c1N)CCCC3 | i | i | i | ? | i | i
CCOCCCn1c(SCC(=O)Nc2oc(C)c3c(C)n[nH]c(=O)c23)nnc1-c1ccncc1 | i | i | i | 35µM | i | i
CC(C)C(=O)OCC(=O)Nc1ccc(N=Nc2ccccc2)cc1 | ? | i | 35.5µM | 44.7µM | 39.8µM | i
COc1ccc(CCNC(=O)c2ccn[nH]2)cc1OC | i | ? | ? | i[0.501 µM] | i | 3µM
CN(C)C(=O)c1ccc(NC(=O)c2cc(-n3cnnc3)ccc2Cl)cc1 | ? | i | ? | i | i | 17µM
COc1ccc(N2CCN(C(c3ccc(F)cc3)c3sc4nc(-c5ccco5)nn4c3O)CC2)cc1 (configuration not stated) | ? | i | ? | ? | 40µM | nt
CC(=O)c1ccc(N2CCN(C(=O)C3CCC3)CC2)cc1 | i | i | i | ? | i | i
COc1ccc(C(=O)NCC2(c3ccccc3)CCOCC2)cc1[N+](=O)[O-] | ? | i | 32µM | i | i | 12µM
CC1(C)Cc2c(c(N3CCOCC3)nc3sc4c(NCc5ccco5)nnnc4c23)CS1 | i | i | i | 18µM | i | i
Cc1ccc2c(c1)c1c(n2CC(O)Cn2c(C)nc3ccccc32)C(=O)CCC1 (configuration not stated) | i | i | i | i | i | i
CCn1c(O)c(N=NC(=O)CNc2cccc(C)c2)c2ccccc21 | i | i | ? | i | ? | i
Nc1ccc(N2CCN(c3ccc(Cl)c(Cl)c3)CC2)cc1 | 18µM | ? | 45µM | ? | 14µM | i
NC(=O)c1ccc(NC(=O)COC(=O)c2ccc(Cl)nc2)cc1 | i | i | i | 7.9µM | i | i
c1cc(-c2cc3nc(NC4CCCCC4)ccn3n2)ccc1OCCN1CCOCC1 | nt | i | nt | nt | nt | i
SMILES | HP1b binding inh | ALOX12 inh | JMJD2A Tudor inh | G9a block | BAZ2B inh | PLK1 PBD inh
CS(=O)(=O)N1N=C(c2ccco2)CC1c1ccco1 (configuration not stated) | i | ? | i | 71µM | 50µM | i
COc1ccc(Cl)cc1NC(=O)c1c(NCc2sccc2C)sc2c1CCCC2 | ? | ? | 50µM | 2.8µM | 45µM | nt
CN(C)/C=C1\NC(=S)N(c2ccc(Cl)cc2)C1=O | ? | ? | 45µM | 5.6µM | ? | 27µM
Clc1ccc(Cl)c2sc(N3CCOCC3)nc12 | i | i | i | nt | nt | i
COc1ccc(Cl)cc1Nc1nc(N)c2ccccc2n1 | i | i | i | 79.4µM | i | i
COc1ccc(-c2c(C)oc3cc(OCCN4CCCCC4)ccc3c2=O)cc1OC | nt | i | nt | nt | nt | nt
O=[N+]([O-])c1cc(C(F)(F)F)ccc1NCC1CCCO1 (configuration not stated) | i | i | ? | i | i | 6µM
Cc1cccc(-c2cc(Nc3ccc(SC#N)cc3)nc(C)n2)c1 | nt | i | nt | nt | nt | nt
Cc1c(Cl)cccc1NC(=O)CNC(=O)CCCc1nc2ccccc2c(=O)[nH]1 | i | ? | i | 45µM | i | i
CN(C)C(CNc1oc(-c2ccccc2F)nc1C#N)c1cccs1 (configuration not stated) | nt | i | nt | nt | nt | nt
CCc1nn(CCCC(=O)N2CCC(C)CC2)c(=O)c2cc3occc3n12 | i | i | i | nt | i | i
CCOC(=O)n1c(O)c(N=NC(N)=S)c2cc(C)ccc21 | i | i | i | nt | i | i
C[C@@H](c1ncncc1F)[C@](O)(Cn1cncn1)c1ccc(F)cc1F | nt | ? | nt | i | i | nt
COc1ccccc1N1CCN(CCN2C(=O)CC(=C3c4ccccc4-c4ccccc43)C2=O)CC1 | i | nt | 31.6µM | nt | nt | i
CCCc1c(C(=O)NNc2ccc(C)cc2)cnn1-c1ccccc1 | i | ? | ? | 4.5µM | ? | i
Cc1cc(C(=O)COc2ccc(Cl)cc2Br)c(C)n1C | ? | i | ? | i | i | i
CC[C@]12c3[nH]c4cc(CCC(=O)N(C)C)ccc4c3CCN1C(=O)[C@@H](CC(=O)NCCN1CCOCC1)C[C@@H]2C(=O)N1CCN(C(=O)c2ccco2)CC1 | i | i | i | nt | nt | i
COc1ccc(-c2c(N)n[nH]c2C)cc1OC | i | i | i | nt | i | i
COc1ccc(NC(=O)c2ccccc2SCc2ccccc2)cc1 | nt | ? | nt | nt | nt | i
CC(=O)C(=Nc1ccc(Cl)cc1Cl)NNc1cccc(Cl)c1 | ? | i | 56.2µM | ? | 14.1µM | i
CC(C)NC(=S)N/N=C1\CCCCC1C1CCCCC1 (configuration not stated) | i | 22µM | ? | 22µM | ? | ?
COC(=O)Nc1cc(C(=O)c2ccc(Cl)cc2Cl)c[nH]1 | i | nt | ? | 50µM | ? | i
COCCOC1CCN(C(=O)Nc2ccccc2)CC1 | nt | i | nt | nt | nt | nt
N#C/C(=C\C1=C(N2CCOCC2)C(=C\c2ccc(Cl)cc2)/CC1)C(=O)Nc1ccccc1F | ? | ? | i | 10µM | 25.1µM | i
O=C(CSc1n[nH]c(-c2ccccn2)n1)Nc1ccccc1F | i | i | 2.5µM | i | 4.5µM | i
COc1cc2sc3cc(NCCCN4CCOCC4)ccc3c(=O)c2cc1OC | i | i | i | nt | nt | i
Nc1cc(Br)c(N)c(Br)c1 | i | i | i | 50µM | i | i
